Source: PubChem (National Center for Advancing Translational Sciences (NCATS))
This is a sample that favours compounds with a hit; in the whole collection about 17% have one here.
DT40 TDP1 no CPT – qHTS for Inhibitors of human tyrosyl-DNA phosphodiesterase 1 (TDP1): qHTS in cells in absence of CPT | DT40 Tdp1-/- hTDP1 cells, no CPT, ATP luminescence, 48 h | Potency, µM (titrated, usually from 46.2 µM), for inactives: at the top dose activity change, negative = growth inhibition, hits mostly inhibitors | 420,000 tested, 15% active; note: % is set by controls: 0 for no effect and ±100 for the full control effect; nearly all actives have a fitted effect of over 55% in size
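DT40 Tdp1-/-;hTDP1 cells, no CPT (DMSO vehicle only), 400 cells/well; compounds pin-transferred; ≥48 hr, 37 °C; CellTiter-Glo 30 min RT dark, luminescence read.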
TGFb inhibitor – inhibitors of TGF-b signaling. HepG2 CAGA-GFP TGF-b/SMAD3 reporter, GFP fluorescence, 18 h; TGF-beta stimulated, 500 pg/mL final. Potency, µM (highest dose often 46.1 µM), inactives show top-dose activity, negative = inhibition, most hits filed as inhibitors. 410,000 tested, 1.2% active. AID 588855; note: % is set by controls: 0 for no effect and ±100 for the full control effect; nearly all actives have a fitted effect of over 65% in size
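HEPG2 CAGA-GFP, 1000 cells/well; 2 h settle, 37 C; cpd via pin tool; TGF-b 500 pg/mL final; 18 h, 37 C; GFP imaging ex488/em500-530; %Activity normalised to -TGF-b and +DMSO controls; CRC fit, curve class.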
TDP1 cell CPT – growth inhibition of DT40 Tdp1-/-;hTDP1 cells with camptothecin (screen for TDP1 inhibitors). chicken DT40 Tdp1-/-;hTDP1 cells + 20 nM CPT, ATP luminescence, 48 h. Potency, µM (highest dose often 46.2 µM), without a hit: at the highest dose activity change, negative = growth inhibition, actives largely listed as inhibitors. 420,000 tested, 12% active. AID 686979; note: % is set by controls: 0 for no effect and ±100 for the full control effect; nearly all actives have a fitted effect of over 55% in size
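Cell growth measured by CellTiter-Glo luminescence after a minimum 48 h, 37 C compound exposure with 20 nM CPT in Tdp1-knockout DT40 cells stably expressing hTDP1, seeded 400/well; qHTS titration format.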
HepG2 tox – counter-screen for TGF-b inhibitors: cytotoxicity in HepG2 cells; HepG2 CAGA-GFP viability, ATP luminescence, 18 h; Potency, µM (doses to about 46.1 µM), inactives show top-dose activity change, negative = cytotoxicity, actives largely listed as cytotoxic; 410,000 tested, 0.76% active
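HepG2 CAGA-GFP cells (1000/well, DMEM with 1% FBS) received compound, then TGF-beta at 500 pg/mL final, and were incubated 18 hours at 37 degrees C. Viability was read by CellTiter-Glo luminescence. Media-only wells were set as complete cell-killing and DMSO as no toxicity.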
ATXN2 expr inh – reduces ATXN2 reporter expression in HEK-293 cells | Potency, µM (series often up to 57 µM), inactives show top-dose activity change, negative = inhibition, usual class: inhibitors | HEK-293 ATXN2-luciferase reporter, luminescence, 24 h | 360,000 tested, 0.72% active | AID 1745845; note: % is set by controls: 0 for no effect and ±100 for the full control effect; nearly all actives have a fitted effect of over 55% in size
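ATXN2-luciferase reporter cells (luciferase flanked by upstream and downstream ATXN2 gene portions) were treated 24 h at 37 °C with compounds at up to 57 uM. SteadyGlo luminescence gave expression; GF-AFC fluorescence gave viability.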
ATXN viability – cell viability loss in ATXN counter-screen; AID 651635; Potency, µM (top dose mostly 56.7 µM), actives largely listed as cytotoxic; 400,000 tested, 0.49% active; S2 cells (HEK-293 line with an ATXN2-luciferase reporter) viability, CellTiter-Fluor protease fluorescence, 24 h; note: nearly all actives have a fitted effect of over 40% in size
The depositor's hits bear a star; i = inactive; u = inconclusive; x = no result given; ! = a repeat was not active; [ ] = dose if it differs, or a comment. Calls come from the whole dose curve; as a rule, active = well fitted curve in the direction sought with a large enough effect; inconclusive = small, poorly fitted or top-dose-only effect, or another doubt; inactive = no such curve, though single readings can be large; an effect the other way counts as inactive or inconclusive. Potency is the fitted concentration of half-maximal effect.

SMILES	DT40 TDP1 no CPT	TGFb inhibitor	TDP1 cell CPT	HepG2 tox	ATXN2 expr inh	ATXN viability
CCN1C[C@]2(COC)[C@H](O)C[C@H](OC)[C@]34C1C([C@H](OC)[C@H]23)[C@]1(OC(C)=O)C2[C@@H](OC(=O)c3ccccc3)C(O)(C[C@H]24)[C@@H](OC)[C@@H]1O	8.2%[21.1 µM]	x	8.9%[21.1 µM]	x	x	x
CC(=O)Nc1ccc(S(=O)(=O)N2Cc3ccccc3-n3nncc3C2)cc1	14.6µM*	0.0%	14.6µM*	-17.5%	-5.6%	i
Cc1sc2c(c1C)C(c1ccc(Cl)cc1)=N[C@@H](CC(=O)OC(C)(C)C)c1nnc(C)n1-2	x	x	x	x	10.4%	x
CC(C(=O)c1ccccc1)N(C)C (configuration not stated)	x	x	x	x	10.3%	i
O=C(NCCc1ccc(F)cc1)C(=O)NCC(c1cccs1)S(=O)(=O)c1ccc(Cl)cc1 (configuration not stated)	11.6µM*	-11.4%	14.6µM*	-18.0%	u	u
CCOP(=O)(OCC)C(Nc1ccccc1)c1cccnc1 (configuration not stated)	-13.3%	-4.1%	6.0%	-40.4%	x	i
O=C(NCCc1ccc(Cl)cc1)c1ccc(Nc2nc3ccccc3n3nnnc23)cc1	10.3µM*	1.2%	u	-9.0%	2.0%	i
CCOC(=O)[C@]12Cc3c(cc(OC)c(OC)c3OC)[C@H]1N(C1CCCCC1)C(=O)c1ccccc12	3.66µM*	x	2.91µM*	x	6.31µM*	8.91µM*
CN1/C(=C\C=C2C(=O)NC(=O)NC2=O)C(C)(C)c2ccccc21	-28.4%	99.7%	u	-2.9%	-29.6%	u
CCCC1COC(Cn2cncn2)(c2ccc(Cl)cc2Cl)O1 (configuration not stated)	u	-18.8%	u	-37.9%	-4.1%	i
O=c1[nH]c(=S)n(C2CCCCC2)c(O)c1C=NCCN1CCOCC1	0.4%	19.8%	-3.6%	116.8%	x	i
CCC1=C(C)C(N2CCOCC2)=NP(N2CCOCC2)(N2CCOCC2)=N1	8.2%	4.1%	14.8%	-14.6%	-3.5%	i
Clc1ccc(C2(Cn3cncn3)OCCO2)c(Cl)c1	-22.9%	x	-4.3%	x	x	x
CCOC(=O)[C@]12Cc3cc(OC)ccc3[C@H]1N(CC(=O)OC)C(=O)c1ccccc12	-28.6%	x	-17.3%	x	14.5%	u
C[C@]1(O)CC[C@H]2[C@@H]3CCC4=CC(=O)CC[C@]4(C)[C@@]3(F)[C@@H](O)C[C@@]21C	-18.5%	30.0%	1.5%	4.3%	5.2%	i
CC(=O)c1ccc2c(c1)C1C(Cl)C(Sc3ccccc3[N+](=O)[O-])CC1C(c1ccccc1)N2 (configuration not stated)	14.6µM*	-3.1%	11.6µM*	-14.7%	-14.5%	i
CC(C)(C)NC(=O)Cn1c(=O)oc2ccc(Cl)cc21	6.8%	-26.4%	0.2%	-28.3%	-2.9%	i
COc1cc2c(cc1OC)C13CCN4CC5=CCOC6CC(=O)N2C1C6C5C3C4 (configuration not stated) (tested in a mixture with another compound)	u	-15.4%	13µM*	-7.3%	-8.1%	i
CN1CCN(c2c(F)cc([N+](=O)[O-])c(N)c2Br)CC1	u	1.1%	7.9%	-11.5%	-18.4%	i
CC(NC(=O)c1cc(F)ccc1F)c1nnc2n1CCN(Cc1ccc(-c3ccccc3)cc1)CC2 (configuration not stated)	u	x	-1.2%[9.04 µM]	x	x	u
CC(=O)N1CCc2cc(S(=O)(=O)N3CCN(c4ccc(C)cc4)C(C)C3)ccc21 (configuration not stated)	20.6µM*	-67.9%	23.1µM*	-18.8%	-29.5%	i
O=C1/C(=C/c2cc([N+](=O)[O-])ccc2Cl)N2CCC1CC2	16.4µM*	-2.6%	18.4µM*	-14.4%	-11.2%	i
CCCCC(=O)N/N=C/c1c(O)n(CC)c(=S)[nH]c1=O	5.1%	7.3%	-2.8%	-0.6%	-9.6%	i
COc1cc(/C=C/[N+](=O)[O-])ccc1OC(=O)c1cccnc1	2.31µM*	-3.2%	3.26µM*	5.6%	x	u
COc1ccc(C(=O)C2CN(C)CC2c2ccc(Cl)cc2)cc1 (configuration not stated)	u	-2.5%	18.4µM*	-8.8%	-10.9%	i
SMILES	DT40 TDP1 no CPT	TGFb inhibitor	TDP1 cell CPT	HepG2 tox	ATXN2 expr inh	ATXN viability
O=C(COc1ccc2ccccc2c1)N1CCN(Cc2c[nH]c3ccccc23)CC1	5.17µM*	u	2.06µM*	12.6µM*	u	u
CN1CCN(c2cc3c(cc2F)c(=O)c(C(=O)O)cn3-c2ccc(F)cc2)CC1	23.7µM*	x	10.6µM*	x	2.2%	i
COC(=O)C1CN(C#N)N(c2ccc(Cl)cc2)C12c1ccccc1-c1ccccc12 (configuration not stated)	2.91µM*	5.01µM*	3.26µM*	3.55µM*	3.98µM*	3.98µM*
CCCCn1c(=O)c(C(=O)NCc2ccccc2Cl)c(O)c2ccccc21	u	8.1%	u	-2.3%	x	u
CCOC(=O)c1c(C)[nH]c(C)c1S(=O)(=O)NCC(=O)N1CCN(c2cc(Cl)ccc2C)CC1	18.4µM*	u	23.1µM*	-20.9%	u	i
Cc1cccc(OCC(=O)N2CCN(Cc3cccnc3)CC2)c1	-27.3%	8.7%	-8.6%	-3.1%	-12.7%	i
Cc1cc(OC(=O)c2cccs2)c2c3c(c(=O)oc2c1)CCCC3	5.17µM*	-2.4%	18.4µM*	-4.6%	-24.5%	i
Cc1cc(OC(C)C(=O)NCc2ccncc2)c2c3c(c(=O)oc2c1)CCCC3 (configuration not stated)	u	4.4%	23.1µM*	16.4%	x	i
NNC(=O)CP(=O)(c1ccccc1)c1ccccc1	11.9µM*!	-0.8%	u	-2.0%	-5.9%	i
CCCCn1c(=O)c(C(=O)NCc2ccco2)c(O)c2ccccc21	u	-13.0%	u	-4.9%	-24.8%	i
CN1C(=O)C(=Cc2coc3ccccc3c2=O)C(=O)N(C)C1=O	23.1µM*	1.1%	u	-7.2%	x	i
CC1COC2(c3ccccc3Cl)c3cc(Cl)ccc3NC(=O)CN12 (configuration not stated)	x	x	x	x	3.9%	i
O=C(Nc1ccon1)c1cccn(Cc2cccc([N+](=O)[O-])c2)c1=O	u	9.8%	u	-9.8%	6.8%	i
O=C(O)c1ccccc1NS(=O)(=O)c1cccc(N=Nc2c(O)[nH]c(=S)[nH]c2=O)c1	-13.5%	-1.5%	-6.0%	3.0%	-19.3%	u
CCOC(=O)[C@]12Cc3cc(Cl)ccc3[C@H]1N(C1CCCCC1)C(=O)c1cc(OC)ccc12	0.517µM*	x	0.517µM*	x	2.24µM*	2µM*
CN1CCC2(CC1)c1ccccc1-c1ccccc12	14.6µM*	3.0%	u	-8.2%	-23.3%	i
